Test results published in PubChem BioAssay AID504834 (National Center for Advancing Translational Sciences (NCATS), 2011).
Several values for one entry are separate records, joined by “and”; a condition that tells them apart may be missing. Equal values may be shown once. In all, about 320,000 compounds went through this assay and about 22,000 (6.9%) were called active. Roughly 27% stayed inconclusive and do not appear here. The sample holds actives, similar compounds and a random draw of the others, so the mix is not that of the screen. Calls come from the whole dose curve; as a rule, active = well fitted inhibition curve with a large enough effect; inconclusive = small, poorly fitted or top-dose-only effect, or another doubt; inactive = no such curve, though single readings can be large or run the other way. Some structures have more than one record in an assay (separate samples or runs), and their calls can disagree.

Assay: Primary qHTS for delayed death inhibitors of the malarial parasite plastid, 96 hour incubation
Settings: P. falciparum luciferase reporter growth; series mostly up to 28.7 µM; activity change, negative = inhibition: at the top concentration
Description: The goal of this screen is to discover new antimalarial compounds that act by inhibiting the development of the apicoplast in the malarial parasite Plasmodium falciparum. The biochemical processes that make this organelle essential for erythrocytic stage parasites are not well understood. However, antibiotics such as azithromycin and tetracycline, which target the apicoplast translational machinery, have a potent antimalarial effect.
We have developed a cell-based assay that measures parasite growth based on the expression of an integrated copy of a firefly luciferase reporter. To detect small molecules that cause this "delayed death" phenotype, erythrocytes infected with the luciferase-expressing parasites were incubated with compounds for either one or two generations, corresponding to 48 and 96 hours, respectively. Compounds that inhibit parasite growth in the second generation, but not the first, should be enriched in antimalarials that target the apicoplast. Growth inhibition is detected by a decrease in luciferase activity.
Assay Provider: David Fidock and Eric Ekland, Columbia University
Keywords: NIH Roadmap, MLPCN, MLI, MLSMR, qHTS, NCGC, qHTS, malaria, luciferase, viability
Four microliters of infected erythrocytes (2% hematocrit, 0.05% parasitemia final concentration) in culture medium were dispensed and the plates incubated for 96 hours at 37 C in 5% CO2. Two microliters of luciferase detection reagent was added and luminescence was detected by a ViewLux (PerkinElmer) reader.
% is set by controls: 0 for no effect and ±100 for the full control effect; potency is the fitted concentration of half-maximal effect.

Structure (SMILES) | activity change, negative = inhibition | Potency
CC1CCCCN1S(=O)(=O)CCNC(=O)c1ccccc1 (stereo not drawn) | 8.3% (inactive) | 
O=C(c1ccc(F)cc1)n1c(=S)nc2ccccn21 | 135% (inactive) | 
CCn1c(CC(=O)Nc2ccccc2)nnc1SCC(=O)N1CCOCC1 | 8.31% (inactive) | 
Cc1cc(C(=O)OCC(=O)Nc2ccccc2Cl)c(C)o1 | -28.2% (inactive) | 
CCOC(=O)C1=C(C)N=c2s/c(=C\C(=O)OC)c(=O)n2C1c1ccc(OC)cc1 (stereo not drawn) | -23.7% (inactive) | 
CCOc1ccc(NC(=O)C/C(C)=N/NC(=O)Cc2cccs2)cc1 | 3.76% (inactive) | 
CC(C)N(Cc1nnc(-c2ccccc2Br)o1)C(=O)c1cc(Cl)nc2ccccc12 |  | 14.7 µM (active)
O=C(Nc1ccc2c(c1)OCCO2)C1CCCN(c2ncccn2)C1 (stereo not drawn) | -5.17% (inactive) | 
CC(C)(C)c1ccc(Cn2nnc3c(=O)[nH]c(C4CCCN(C(=O)c5ccco5)C4)nc32)cc1 (stereo not drawn) | 34.8% (inactive) | 
CCNC(=O)CSc1nc(-c2ccccc2)cs1 | -65.4% (inactive) | 
COc1cccc(NC(=O)[C@H](Cc2c[nH]c3ccccc23)NC(=O)[C@@H]2Cc3ccccc3CN2)c1 |  | 11.7 µM (active)
O=C(O)c1ccccc1C(=O)Nc1nc(-c2ccccc2)cs1 | 0.357% (inactive) | 
Cc1cc(=O)[nH]c(SCC(=O)Nc2ccc(Br)cc2)n1 | 51.7% (inactive) | 
CN=C(NC#N)NCCSCc1nc[nH]c1C |  | inactive and 13.5 µM (active)
CCOC(=O)c1c(NC(=O)CN2C(=O)NC3(CCC(C)CC3)C2=O)sc(C)c1CC (stereo not drawn) | 0% (inactive) | 
COc1ccc(C(=O)COC(=O)Cn2cnc3c2c(=O)n(C)c(=O)n3C)c(OC)c1 | -24.7% (inactive) | 
O=C(NCc1csc(-c2cccs2)n1)C1CC1 | 88.8% (inactive) | 
COc1cccc(/C=N/Nc2ncc(C(F)(F)F)cc2Cl)c1O | 165% (inactive) | 
O=C(CCc1nnc2ccc(NCc3ccccc3Cl)nn12)NCC1CCN(C2CCCC2)C1 (stereo not drawn) |  | 5.22 µM (active)
O=C(/C=C(O)/C=C/c1ccc(O)cc1)/C=C/c1ccc(O)cc1 | 34.9% (inactive) | 
NC(=O)C1CCN(C(=O)CC2C(=O)NCCN2Cc2cccc(Oc3ccccc3)c2)CC1 (stereo not drawn) | 2.05% (inactive) | 
CCCc1ccc(-c2csc(NC(=O)Cc3cccs3)n2)cc1 |  | 11.7 µM (active)
Cc1c(C=O)c2ccccc2n1CCOc1ccccc1 | 13.8% (inactive) | 
Cc1ccc2[nH]c(=O)c(CN(C)S(=O)(=O)c3cccc4nonc34)cc2c1 | -24.7% (inactive) | 
C=CCC(NC(=O)Cc1ccccc1)C(=O)NCCC (stereo not drawn) | -3.59% (inactive) | 
O=C(NCC(=O)N1CCCCCCC1)c1ccccc1Cl | 70.2% (inactive) | 

Structure (SMILES) | activity change, negative = inhibition | Potency
CSc1nsc(SCC(=O)Nc2cc(C(=O)O)ccc2C)n1 | 1.89% (inactive) | 
O=C(Cc1ccccc1)Nc1cccc(NC(=O)c2ccccc2)c1 | 127% (inactive) | 
COCCCNc1nc2ccccc2nc1NS(=O)(=O)c1ccc(F)cc1 | -2.54% (inactive) | 
CC(=O)Nc1ccc(NC(=O)C(C)OC(=O)C2CC(=O)N(CCc3ccccc3)C2)cc1 (stereo not drawn) | 0.835% (inactive) | 
CC(=O)Nc1ccc(NC(=O)CSC2=NS(=O)(=O)c3ccccc3N2)cc1 | 66% (inactive) | 
CN(C)CCN(C(=O)CN1C(=O)c2ccccc2C1=O)c1nc2cc3c(cc2s1)OCCO3 | 50.3% (inactive) | 
O=C(NCCc1ccc(F)cc1)c1ccc2nccnc2c1 | 351% (inactive) | 
CCCCN1C(=O)C(=O)N(CC(=O)Nc2cccc(C(C)=O)c2)C1=O | -16.1% (inactive) | 
O=C1CCCCN1CCCC(=O)N1CCCC(Nc2ccc(F)cc2)C1 (stereo not drawn) | 1.89% (inactive) | 
O=C(O)c1ccccc1C(=O)NC1=NN(c2ccccc2)CC1 | 19.4% (inactive) | 
COc1ccccc1-c1cnn2c(N3CCOCC3)cc(C)nc12 | 136% (inactive) | 
Cc1ccc(NC(=O)NNC(=O)c2sccc2-n2cccc2)cc1 | 42.9% (inactive) | 
O=C(c1ccccc1)N1CCN(C(=O)c2cc3nc(-c4ccccc4)cc(C(F)(F)F)n3n2)CC1 | -1.61% (inactive) | 
c1n[nH]c(NCc2ccc3c(c2)OCO3)n1 | 2.18% [at 5.75 µM] (inactive) | 
COc1ccc(CNC(=O)C(c2ccc(O)cc2)N(Cc2ccco2)C(=O)c2snc(C(N)=O)c2N)cc1 (stereo not drawn) | -9.26% (inactive) | 
Cc1ccc(S(=O)(=O)N2CCCCC2)cc1NC(=O)c1cccnc1 | 4.25% (inactive) | 
COC(=O)c1ccc(C(=O)OC)c(NC(=S)N2CCCCC2)c1 | 2.35% (inactive) | 
CCOc1ccc(C(=O)Nc2cccc(SC)c2)cc1 | 186% (inactive) | 
COc1cc(C(=S)NC2CCCCC2)ccc1O |  | 4.15 µM (active)
COc1ccc(C2Nc3ccccc3C(=O)N2Cc2ccccc2)cc1Cn1nnc2ccccc21 (stereo not drawn) |  | 3.29 µM (active)
O=C(Nc1cccc(C(F)(F)F)c1)c1cnccn1 | 16.6% (inactive) | 
O=C(NC1CCCCC1)N1CCc2[nH]c3ccccc3c2C1 |  | 8.28 µM (active)
O=C(Nc1nc2ccc([N+](=O)[O-])cc2s1)c1ccc(S(=O)(=O)N2CCCc3ccccc32)cc1 | -26.7% (inactive) | 
Cc1cc(C(=O)NC2CCN(Cc3ccccc3)CC2)n[nH]1 | 57.9% (inactive) | 
O=C(CN1CCN(Cc2ccccc2)CC1)NC(c1ccccc1)c1ccccc1 |  | 14.7 µM (active)
CN1C(C(=O)NCC2CC2)CC2Cn3c(nc4ccccc43)C21 (stereo not drawn) | 56.6% (inactive) | 

Structure (SMILES) | activity change, negative = inhibition | Potency
CCCn1nnc(NC(=O)COc2ccc(CC)cc2)n1 | 5.36% (inactive) | 
Cc1cccn2c(=O)c3cc(C(=O)NCCN4CCOCC4)c(=N)n(Cc4cccnc4)c3nc12 |  | 7.38 µM (active)
C/C(=N\Nc1ccc(S(N)(=O)=O)cc1[N+](=O)[O-])c1cccs1 | 7.59% (inactive) | 
O=C(CSc1ccc(-c2ccco2)nn1)NCc1ccc2c(c1)OCO2 | -19.1% (inactive) | 
CCOc1ccc(S(=O)(=O)NCCC(=O)NCC2CCCO2)cc1 (stereo not drawn) | 24% (inactive) | 
Cc1ccc(S(=O)(=O)N2CCOCC2)cc1C(=O)Nc1ccccc1N1CCCC1 | -12.8% (inactive) | 
N#CCc1ccc(NC(=O)c2ccccc2C(=O)Nc2ccc(CC#N)cc2)cc1 | 16.3% (inactive) | 
Cc1ccc(S(=O)(=O)N(CC(=O)Nc2cccnc2)c2ccc(Br)cc2)cc1 | -25.1% (inactive) | 
COC(=O)c1c(NC(=O)COc2ccc(Cl)cc2Cl)sc2c1CC(C)(C)NC2(C)C |  | 6.57 µM (active)
Cn1sc(NC(=O)c2ccccc2)nc1=O | 20% (inactive) | 
Cc1ccc(NC(=O)c2cc3ccccc3o2)cc1 | 15.5% (inactive) | 
Cc1cc(C)cc(OCC(=O)Nc2ccc(S(=O)(=O)Nc3ccccn3)cc2)c1 |  | 1.65 µM (active)
Cc1ccc(S(=O)(=O)N(C)c2ccc(OCC(=O)OCC(=O)N(CC#N)c3ccccc3)cc2)cc1 | 1.77% (inactive) | 
Cc1noc(C)c1CSCC(=O)Nc1ccc(Br)cc1Cl | 0.407% (inactive) | 
Nc1c(C(=O)Nc2ccc3c(c2)OCCO3)nnn1Cc1ccccc1 | 4.21% (inactive) | 
COc1ccc(Cl)cc1NC(=O)CN(C)CC(=O)Nc1ccc2c(c1)OCO2 | -0.297% (inactive) | 
COC(=O)C1CCCCN1C(=O)c1ccc(OC2CCN(C(C)=O)CC2)c(OC)c1 (stereo not drawn) |  | 11.7 µM (active)
Cc1ccc(-c2noc(-c3ccccc3C(=O)NCC3CCCO3)n2)cc1 (stereo not drawn) | 23.6% (inactive) | 
CCN(CC(=O)NCc1cccs1)C(=O)c1cccc(S(=O)(=O)Nc2ccccc2OC)c1 | 15.4% (inactive) | 
O=C(COc1ccc2ccc(=O)oc2c1)NCC(O)c1ccccc1 (stereo not drawn) | -26.5% (inactive) | 
CCN(CC)c1ccc(/C=N/NC(=O)CNC(=O)c2cccs2)cc1 | 34.7% (inactive) | 
CCN(CC(=O)Nc1ccc(S(=O)(=O)N2CCCC2)cc1)CC(=O)Nc1cccc(OC)c1 | -17% (inactive) | 
C#CCOc1ccc(/C=C2/C(=O)ON=C2C)cc1OCC | -7.81% (inactive) | 
Cc1csc2nc(COC(=O)c3cccc(N(C)C)c3)cc(=O)n12 | 175% (inactive) | 
Cc1noc(/C=C/c2ccco2)c1S(=O)(=O)N1CCC(C(=O)N2CCc3ccccc32)CC1 | -96.6% (inactive) | 
COc1ccccc1C(=O)NC(CCSC)C(=O)NNC(=O)c1csc(N2CCOCC2)n1 (stereo not drawn) | 9.49% (inactive) | 

Structure (SMILES) | activity change, negative = inhibition | Potency
O=C(NCc1ccccc1Cl)C1CCN(S(=O)(=O)c2cccc3nonc23)CC1 | -7.24% (inactive) | 
Cc1ccc(NC(=O)CCCNC(=O)c2ccc(Cl)cc2)cc1S(=O)(=O)N1CCCCC1 | 29.9% (inactive) | 
Cc1ccccc1NC(=O)C1CCCN(C(=O)NCc2ccccc2)C1 (stereo not drawn) | -4.69% (inactive) | 
CC(C)(C)c1ccc(CN2C(=O)CN=C(c3ccccc3)c3ccccc32)cc1 |  | 1.31 µM (active)
Cc1ccccc1N1CCN(C2CCCN(C(=O)c3ocnc3C)C2)CC1 (stereo not drawn) | 80.8% (inactive) | 
N#Cc1cc([N+](=O)[O-])ccc1NCC1CCCO1 (stereo not drawn) | -0.513% (inactive) | 
O=C(CSCC(=O)Nc1cccc([N+](=O)[O-])c1)Nc1ccccc1 | -2.07% (inactive) | 
CC(=O)c1ccc(S(=O)(=O)Nc2ccc(C(=O)NCC(c3ccccc3)N(C)C)cc2)cc1 (stereo not drawn) | -1.6% (inactive) | 
CCN1c2nc3c(C)cccn3c(=O)c2CC2(C(=O)N(C)C(=O)N(C)C2=O)C1C (stereo not drawn) |  | 3.29 µM (active)
COc1cccc2[nH]c(C(=O)NCCc3ccccc3)cc12 | 30.1% (inactive) | 
Cc1cccn2c(=O)c(/C=C(\C#N)C(N)=O)c(N3CCCCCC3)nc12 | -27% (inactive) | 
Cc1ccc(C)c(Cn2cnc3c(oc4ccccc43)c2=O)c1 |  | 2.08 µM (active)
c1nnc2c3c4c(sc3ncn12)CCC4 | -4.03% (inactive) | 
COc1cc(/C=C(\C#N)c2nc3ccccc3[nH]2)ccc1O | 2.89% (inactive) | 
C=CCn1c(Oc2ccc(C(=O)OC)cc2)nc2c1c(=O)n(C)c(=O)n2C |  | 5.86 µM (active)
O=C(NCCCN1CCCCCC1)c1ccc(N2CCCC2=O)cc1 |  | 2.33 µM (active)
CC(=O)Oc1ccc(N(C(C)=O)S(=O)(=O)c2ccc3ccccc3c2)cc1Br | 18% (inactive) | 
Cc1ccc(O)c(/C=N/NC(=O)COc2ccc3c(C)cc(=O)oc3c2)c1 |  | 10.4 µM (active)
NC(=O)CCN1CCN(S(=O)(=O)/C=C/c2ccccc2)CC1 | 12.9% (inactive) | 
Cn1nc(C(F)(F)F)c(C(=O)Nc2cccc(C(F)(F)F)c2)c1SCc1ccc(Cl)cc1 |  | 2.62 µM (active)
COc1ccc(C)cc1NC(=O)NCCCCc1ccccc1 | -10.7% (inactive) | 
COc1ccc(S(=O)(=O)N(C)CC(=O)N2CCCC2)cc1 | -10.3% (inactive) | 
O=S(=O)(c1ccc(Br)cc1)n1ccc2ccccc21 |  | 2.62 µM (active)
COc1ccc(NC(=O)CCCNC(=O)Cn2cnc3sc4c(c3c2=O)CCCC4)cc1OC | -7.58% (inactive) | 
Cc1nn(CCCC(=O)NCc2ccccc2Cl)c(=O)c2nccn12 |  | 1.04 µM (active)
